PubChem BioAssay AID1851 (National Center for Advancing Translational Sciences (NCATS), 2009)
The whole screen tested about 16,000 compounds, of which about 4,000 (25%) were called active. Not shown: some 26% with an inconclusive outcome. Calls follow the shape of the dose curve; as a rule, active = well fitted curve in the direction sought with a large enough effect; inconclusive = small, poorly fitted or top-dose-only effect, or effect the other way; inactive = no such curve, though single readings can be large or run the other way. The list is a sample of the results.

Biological target: Cytochrome P450 2C9 (Homo sapiens) (UniProt P11712)
Sequence (P11712 whole entry, looked up): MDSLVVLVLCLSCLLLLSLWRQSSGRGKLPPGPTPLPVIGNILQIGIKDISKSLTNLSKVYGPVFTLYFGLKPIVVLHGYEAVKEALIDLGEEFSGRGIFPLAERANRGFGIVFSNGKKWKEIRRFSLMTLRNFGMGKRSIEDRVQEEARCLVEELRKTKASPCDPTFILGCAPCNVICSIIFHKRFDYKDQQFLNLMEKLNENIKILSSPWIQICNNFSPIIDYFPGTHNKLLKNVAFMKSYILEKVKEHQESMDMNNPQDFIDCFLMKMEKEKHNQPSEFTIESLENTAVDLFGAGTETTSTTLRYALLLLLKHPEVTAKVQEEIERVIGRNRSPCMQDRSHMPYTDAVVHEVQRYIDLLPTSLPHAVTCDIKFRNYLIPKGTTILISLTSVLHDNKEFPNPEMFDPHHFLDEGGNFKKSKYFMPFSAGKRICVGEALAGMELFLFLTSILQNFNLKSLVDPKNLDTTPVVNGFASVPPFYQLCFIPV
Assay: Cytochrome panel assay with activity outcomes
Details: recombinant CYP, pro-luciferin dealkylation, luminescence, p450-cyp2c9; series mostly up to 57.1 µM
% is scaled to controls: 0 for no effect and ±100 for the full control effect.

AC50, inactive:
CC(C)CN1CCC2(CC1)CCN(C(=O)c1cccn1C)CC2, Cc1ccc(C)c(NC(=O)Cn2nnc(C(=O)NCc3cccs3)c2N)c1, COc1cc(N2CCOCC2)ncn1, CCOC(=O)C1=C[C@@]2(CC)CCCN3CCc4c(n1c1ccccc41)[C@H]32, O=C(COc1ccc(Cl)cc1Cl)N/N=C/CCc1ccccc1, CCNc1ncc2nc(-c3cc(F)cc(F)c3)c(=O)n(CCC#N)c2n1, NC(=O)C[C@H](NC(=O)Cc1ccc(O)cc1O)C(=O)O, O=c1c(-c2cc(F)cc(F)c2)nc2cnc(N3CCOCC3)nc2n1-c1ccccc1, CC(=O)N1c2ccc(S(=O)(=O)CCC(=O)O)cc2CC1C (stereo not given), N[C@@H](Cc1ccc(O)c(O)c1)C(=O)O, CC(=O)N1CCC2(CC1)CN(Cc1ccccc1)C2, C[C@@](N)(C(=O)O)c1ccc(S(=O)(=O)O)cc1, CCOC(=O)C1=C(O)/C(=C\c2ccc(OC)c(OC)c2)N=C1C, O=C1CC(c2ccc3c(c2)OCO3)CN1 (stereo not given), CCC1CCc2c(c3ccccc3[nH]c2=O)O1 (stereo not given), Cn1cc(-c2nc3cnc(N4CCNCC4)nc3n(-c3ccccc3)c2=O)c2ccccc21, O=C(CCCc1ccccc1)N1CCN(c2ccc([N+](=O)[O-])cc2)CC1, Cc1n[nH]c(C)c1S(=O)(=O)N1CCC(C(=O)O)CC1, O=C1C(Cc2ccccc2)NC(=S)N1c1ccccc1 (stereo not given), NNc1nncc2ccccc12, O=S(=O)(c1cccc(C(F)(F)F)c1)N1CCC(c2cc(-c3cccc4ccccc34)n[nH]2)CC1, CS(=O)(=O)N1CCC2(CCN(C(c3ccccc3)c3ccccc3)CC2)CC1, O=C(Nc1cccc(C(=O)Nc2ccc(S(=O)(=O)O)c3cc(S(=O)(=O)O)cc(S(=O)(=O)O)c23)c1)Nc1cccc(C(=O)Nc2ccc(S(=O)(=O)O)c3cc(S(=O)(=O)O)cc(S(=O)(=O)O)c23)c1, CNC(=O)C(=O)NCCc1ccc(Cl)cc1, N[C@@H](Cc1cc(CP(=O)(O)O)cc(-c2ccccc2Cl)c1)C(=O)O, CN(C)c1ncc2nc(-c3cccs3)c(=O)n(-c3ccccc3)c2n1, CNc1cc(OC)c(C(=O)N[C@@H]2CCN(Cc3ccccc3)[C@H]2C)cc1Cl, Cc1sc(NC(=O)C2CCCCC2C(=O)O)c(C(N)=O)c1C (stereo not given), COc1ncc2nc(-c3cn(C)c4ccccc34)c(=O)n(C)c2n1, N=C(N)c1ccccc1, CS(=O)(=O)N1CCC[C@@]2(CCN(C(c3ccccc3)c3ccccc3)C2)C1, Cc1c(Cl)cccc1NC(=O)CCC(=O)NNC(=O)c1ccco1, OCCN1CCOCCOCCN(CCO)CCN(CCO)CC1, O=C(NCCCN1CCCCCC1)[C@@H](c1ccccc1)C1CCCCC1, COC(=O)c1cc(C#N)c(NCc2ccc(Cl)cc2Cl)nc1C, O=C(c1cnccn1)N1CCC2(CC1)CCN(c1ccccc1)CC2, C[C@@H]1Cc2ccccc2N1NC(=O)c1ccc(Cl)c(S(N)=O)c1 (stereo not given in full), CC1(C)OC(=O)N(Cc2ccco2)C1(C)O (stereo not given), NCc1ccccc1CC(=O)N[C@@H]1C(=O)N2C(C(=O)O)=C(CSc3nnnn3CC(=O)O)CS[C@@H]12, C/C(CC(=O)Nc1cc(C)ccn1)=N\NC(=O)COc1cccc(C)c1, CC(=O)N(/N=C1\Sc2ccccc2C1=O)c1ccccc1

AC50, active:
Nc1ccc(-c2sc(N)nc2-c2ccccc2)cc1 28.2 µM, Cc1nn(-c2ccccc2)c2c1C(c1ccc(O)c(O)c1)N1C(=N2)C(Nc2ccccc2)=Nc2ccccc21 (stereo not given) 1.26 µM, C=C(CC1([C@@H](NP(=O)(c2ccccc2)c2ccccc2)[C@H]2C[C@@H]2CCCC)CC1)c1ccccc1 10 µM, CN(C(=O)c1cnc(N2CCN(c3ncccn3)CC2)c2ccccc12)c1ccc(Cl)cc1 5.01 µM, CCN(CC)CCOc1ccc(Cc2ccccc2)cc1 15.8 µM, O=C(N/N=C/c1ccc2cccc(OCc3ccccc3)c2n1)c1ccc(Br)cc1 3.55 µM, CSc1ccc(CNc2ccccc2)cc1 12.6 µM, Cc1cc(C(=O)N[C@@H](c2ccccc2)[C@]2(C)C[C@H]2[C@@H](C)C(=O)Nc2ccc3ccccc3c2)n(C)n1 3.98 µM, Cc1ccc(C(=O)NC(=S)Nc2ccc(S(=O)(=O)N3CCN(C)CC3)cc2)cc1 14.1 µM, Cc1nc2ccccc2c(=O)n1NC(=O)c1ccccc1Cl 7.94 µM, CC1CCN(S(=O)(=O)c2ccc3c(c2)C(=NO)c2cc(S(=O)(=O)N4CCC(C)CC4)ccc2-3)CC1 3.98 µM, Cc1ccccc1S(=O)(=O)c1c(C)cc(-c2ccccc2)[nH]c1=O 22.4 µM, Cc1cc(C)c(S(=O)(=O)N2CCN(c3ccc([N+](=O)[O-])c(NCC4CCCO4)c3)CC2)c(C)c1 (stereo not given) 2 µM, O[C@@H](C1=C/C(=C\c2ccncc2)c2ccccc21)c1ccncc1 0.1 µM, CCNc1ncc2nc(CCc3ccccc3)c(=O)n(C)c2n1 12.6 µM, Cn1cccc1C(=O)N1CCC2(CCCN(c3cccc(-c4ccccc4)c3)C2)CC1 3.98 µM, CN(c1ccc(C(=O)NCC2CCCO2)cc1)S(=O)(=O)c1ccccc1 (stereo not given) 25.1 µM, CCOC(=O)C1=C(CSc2nc3ccccc3s2)NC(=O)NC1c1cccc([N+](=O)[O-])c1 (stereo not given) 3.98 µM, O=C(NC12CC3CC(CC(C3)C1)C2)N1CCN(c2nc(-c3ccccc3)cs2)CC1 12.6 µM, CCOc1ccc(CN(C(=O)c2oc3ccccc3c2C)C2CCS(=O)(=O)C2)cc1 (stereo not given) 8.91 µM, Cc1ccc(C)c(-c2cc(C(=O)Nc3nccs3)c3ccccc3n2)c1 2.82 µM, O=c1c2ccccc2c(-c2ccccc2)nn1Cc1ccc(Cl)cc1 8.91 µM, O=C1C2ON(c3ccccc3)C(c3ccncc3)C2C(=O)N1c1ccccc1 (stereo not given) 0.398 µM, O=C(CSc1nc2ccccc2s1)NNC(=S)Nc1ccc(Br)cc1 5.01 µM, CCC(C(=O)NC(C)(C)C)N(C(=O)Cn1nnc(-c2cccs2)n1)c1cnc2ccccc2c1 (stereo not given) 2.82 µM, O=S(=O)(/N=C(\Sc1ccccc1)c1ccccc1)c1ccc(Cl)cc1 3.98 µM, COCCn1c(=O)c(CCc2ccccc2)nc2cnc(Oc3cccc(Cl)c3)nc21 1 µM, Cc1ccc(Oc2cc(N3CCOCC3)nc(-c3ccccc3)n2)cc1 17.8 µM, CC(C)OC(=O)c1cc2c(ccn2C)n1CC(=O)N1CCC(Cc2ccccc2)CC1 14.1 µM, COc1ccc2c(=O)c(-c3ccccc3C)c(C)oc2c1 17.8 µM, COCCNC(=O)COc1ccc(Oc2ccccc2)cc1 0.316 µM, Cc1ccc(-c2nc3ccccc3s2)cc1NC(=S)NC(=O)c1ccccc1 3.55 µM, O=C(CSc1ccccn1)Nc1nc2ccc(Br)cc2s1 7.08 µM, CCOc1ccc(-n2c(=O)[nH]cc(C(=O)N3CCCc4ccccc43)c2=O)cc1 12.6 µM, Cc1ccccc1Cn1nc(C)c(NC(=O)c2sc3ccccc3c2Cl)c1C 7.08 µM, Cc1cccc(NC(=O)CCS(=O)(=O)c2cccc3nsnc23)c1C 15.8 µM

activity, negative = inhibition, inactive:
CN(C)Cc1ccccc1-c1nc(N(C)Cc2ccco2)c2ccccc2n1 11.9% [at 2.29 µM], O=S(=O)(O)c1ccc2cc(N=Nc3cc(S(=O)(=O)O)c4cccnc4c3O)ccc2c1 -4.09% [at 11.4 µM], O=[N+]([O-])/C=C\c1cc2ccccc2[nH]1 11.3% [at 11.4 µM], CN(C)Cc1ccccc1-c1cncnc1NCc1cccnc1 11.6% [at 2.29 µM], S[C@@H]1CCCN(Cc2ccccc2)C1 -2.17% [at 11.4 µM], O=C(O)[C@@H]1CCCN1Cc1cc2ccccc2c2ccccc12 -0.145% [at 11.4 µM], C[C@@H]1CCCN(CP(=O)(c2ccccc2)c2ccccc2)C1 -15.6% [at 11.4 µM], COc1cccc(-c2nc(N(C)Cc3ccco3)c3ccccc3n2)c1 -10.2% [at 2.29 µM], ON(CCc1ccccn1)Cc1ccccc1 -2.37% [at 11.4 µM], COc1ccc2[nH]cc(CCNc3ccnc(-c4ccc(N(C)C)cc4)n3)c2c1 -7.16% [at 2.29 µM], COc1ccc2nccc(SCC(=O)O)c2c1 -6.85% [at 11.4 µM], Nc1nc(SCc2ccccc2[N+](=O)[O-])c2[nH]cnc2n1 -28.6% [at 11.4 µM], O=C(Nc1ccc(-c2cn3ccccc3n2)cc1)c1cc(Br)ccc1O -1.72% [at 11.4 µM], CN(N=O)c1ccc(/C=C\c2ccnc3ccccc23)cc1 -6.97% [at 11.4 µM], CCOC(=O)CCCN 4.7% [at 11.4 µM], O=C1CCCC=C1[C@@H](O)COCc1ccccc1 3.8% [at 11.4 µM], CC(=O)OC[C@H]1O[C@@H](O/N=C\[C@@H](C)[C@H](OCc2ccccc2)C(C)C)[C@H](OC(C)=O)[C@@H](OC(C)=O)[C@H]1OC(C)=O 1.31% [at 11.4 µM], COc1ccccc1CNc1cc(-c2ccc(C(=O)N(C)C)cc2)ncn1 10% [at 2.29 µM]
